In PubChem BioAssay AID770 (SRMLSC, 2007):
The whole screen tested about 3,300 compounds, of which fewer than 10 were called active.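 Rule for the calls: active = growth inhibition above 90% in viable cell count at a single dose; inactive = growth inhibition below 90%.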 Not all results are given here.

Test: HT29 colon tumor cell growth inhibition, primary screen, imaging, high content imaging, 24 h, CellTiter-Glo (AID 770);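 for condensed nuclei: share of cells whose nuclear area falls below control median minus 1.5 SD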
Conditions: HT29 cell number by imaging, at 10 µM, stronger effect = higher value; for condensed nuclei: measured here: percent cells with condensed nuclei
[1] = measured here: ATP CellTiter-Glo viability

| Structure (SMILES) | growth inhibition | growth inhibition [1] [%] | condensed nuclei [%] |
| --- | --- | --- | --- |
| CN(C)/C=C1\N=C(c2cccs2)OC1=O | 21% (inactive) | 8.97 | 2.88 |
| COc1ccc(C2Nc3ccccc3C(=O)N2Cc2ccco2)cc1CN1C(=O)c2ccccc2C1=O (stereo unspecified) | -35.2% (inactive) | -9.9 | 3.89 |
| CC1(C)CC(=O)C2=C(C1)N(Cc1ccco1)C(=O)C2(O)C(F)(F)F (stereo unspecified) | 11% (inactive) | -21.1 | 2.44 |
| Cn1c(O)c(C=Nc2ccc(Cc3ccncc3)cc2)c(=O)n(C)c1=O | 13.2% (inactive) | -6.92 | 1.24 |
| CCOC(=O)C1CCCN(c2nc3ccccc3nc2C(C#N)C(=O)OCCOC)C1 (stereo unspecified) | 49.2% (inactive) | 70 | 9.83 |
| CN1CCN(CCCN2c3ccccc3Sc3ccc(Cl)cc32)CC1 | -25.4% (inactive) | -28.5 | 2.59 |
| CCSc1nnc(NC(=O)C(CC)(C(F)(F)F)C(F)(F)F)s1 | 3.79% (inactive) | -3.56 | 3.03 |
